Bioassay records: PubChem BioAssay, National Center for Advancing Translational Sciences (NCATS)
Only a selection was taken, and hits are over-represented in it overall.
Pf Dd2 growth: qHTS Primary assay for Inhibitors of Plasmodium falciparum Dd2 growth in vitro. P. falciparum Dd2 growth, SYBR Green, 72 h. Potency, µM (doses to about 28.9 µM), inactives show top-dose activity, negative = inhibition, hits mostly inhibitors. actives 4.3% (n = 120,000). AID 1347417, 2020; active = well fitted inhibition curve with a large enough effect;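 note: plate controls were DMSO vehicle for no effect and reference drug for full effect; nearly all actives have a fitted effect of over 65% in size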
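Infected erythrocytes (Dd2, 0.3% parasitemia, 2.5% hematocrit final) are added to compound in RPMI-1640/Albumax II medium, grown 72 h at 37C in low oxygen, then lysed with saponin/Triton-X containing SYBR Green and read by fluorescence.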
* marks the source's active call; other numbers are inactive results; i = inactive; [ ] = dose if it differs, or a comment. Potency is the fitted concentration of half-maximal effect.

SMILES | Pf Dd2 growth
O=C1CCN(C(=O)c2cccs2)CCCC(CO)CCN1 (centres undefined) | -10.1%
COc1cccc(CNC(=O)N2CC(c3noc(-c4ccncc4)n3)C2)c1 | 8.91µM*
COc1cc2c(cc1OC)C(C[C@H]1CN(C(=O)Cc3cccs3)CC[C@H]1CC(=O)O)=NCC2 | -12.2%
O=C(CN1C(=O)COc2ccc(C(=O)COc3cccc(F)c3)cc21)NCc1ccc2c(c1)OCO2 | i
CCOc1ccc(NC(=O)c2cnc(Nc3ccccc3OC)c3ccccc23)cc1 | i
CNC(=O)c1cc(-c2ccccc2OC)cc2c1OCCN2Cc1cccnc1 | -5.3%[44.1 µM]
O=C1CC(c2ccccc2)N(C(=O)CNC(=O)C2CC2)CCCCCCN1 (centres undefined) | 21.6%
O=C(Cn1nc2c(cc1=O)CCCC2)NCCc1ccc(O)cc1 | 7.7%
CCN(CC)C(=O)CSc1nc(-c2ccccc2F)nc2c1Cc1c(CO)cnc(C)c1O2 | 11.2µM*
CCC(C)NC(=O)C(NC(=O)c1ccccc1)C1CCN(C(=O)c2ccc(Cl)cc2)CC1 (centres undefined) | i
Cc1cccc(CNC(=O)[C@@H]2COCC(=O)N2Cc2ccc(F)cc2)c1 | 4.9%
O=C(NCCSc1c(-c2ccccc2)[nH]c2ccccc12)c1ccc(S(=O)(=O)N2CCOCC2)cc1 | 10µM*
C[C@@]12CO[C@@H](CNS(C)(=O)=O)O[C@@H]1CC[C@]1(C)[C@@H]2CC[C@@H](O)[C@H]1CC(=O)NCc1ccco1 | 14.7%
CN(C)CC(=O)N1Cc2ccccc2CC2(CCCN(CCc3ccccc3)C2)C1 (centres undefined) | 5.01µM*
COc1ccc(OC2CN(Cc3cccc4ccccc34)C2)cc1 | 7.5%
O=C(N[C@@H]1CCC[C@@H]1C(=O)NCc1ccc(OC(F)(F)F)cc1)c1ccncc1 | -11.9%
O=C(Nc1ccc2oc(-c3cccc(F)c3)nc2c1)c1ccc2ccccc2c1 | 1µM*
O=C(c1ccc2c(c1)N(Cc1ccc(F)cc1Cl)C(=O)c1ccccc1S2)N1CCC2(CC1)OCCO2 | i
Cc1cnc(C(=O)NC2C[C@H]3CC[C@@H](C2)N3C(=O)c2cccs2)cn1 (some centres undefined) | -20.4%
O=C1CC(c2ccccc2)N(Cc2ccncc2)CCCN(C(=O)c2ccc3ccccc3n2)CCN1 (centres undefined) | -6.9%
COCCOc1cc(C)c2c(c1C)C[C@H](C(C)C(=O)N1CCC(O)CC1)CC2 (some centres undefined) | -4.7%[44.1 µM]
CC(=O)c1ccc(N2CCN(C(=O)CCCCn3c(=O)[nH]c4ccccc4c3=O)CC2)cc1 | 5.62µM*
O=C1NC(=NC2CCCCC2)C2(CCCN(Cc3ccc(F)cc3)C2)N1c1cc(F)cc(F)c1 (centres undefined) | 7.94µM*
CCc1nc2ccc(C(=O)N3CCN(c4ccc(Cl)cc4)CC3)cc2nc1CC | 21.4%
CC(C)NC(=O)C1c2ccccc2C(=O)N(C2CCCC2)C12CCCC2 (centres undefined) | 11.1%
SMILES | Pf Dd2 growth
Cc1noc2c(-c3cccnc3NCCN(C)C)cc(-c3ccccc3)nc12 | i
COc1ccc(NC(=O)NC[C@H]2O[C@@H]3C[C@@H](CC(=O)NCc4cnn(C)c4)O[C@@H]3[C@@H]2O)cc1 | i
O=C(Cc1ccccc1)NCC1CN(C(=O)Cc2cccc(C(F)(F)F)c2)CC12CN(c1ccccc1)C2 (centres undefined) | i
COc1ccc(S(=O)(=O)N2CCc3c(C(=O)NCc4cccc(F)c4)cccc32)cc1 | i
O=c1c(S(=O)(=O)c2ccccc2)cn(Cc2cccc(F)c2)c2cc(N3CCCC3)c(F)cc12 | -13.9%
O=C(Nc1ccccc1Br)c1cc(S(=O)(=O)NC2CCCCC2)ccc1F | i
Cc1noc(C)c1[S+](=O)([O-])N1CCc2nc(C(C)C)nc(-c3ccc(O)cc3)c2C1 | 10µM*
Cc1ncc(CC(=O)N2CCC3(CC2)CC(C(=O)O)N(C)C3)c(=O)[nH]1 (centres undefined) | -14.8%
Cc1cnc(CCNC(=O)c2ccc(C#N)cc2)n1C1CCC1 | -23.1%
COc1ccc(Cn2c(=O)c3ccccc3n3c(-c4cccc(OC)c4OC)nnc23)cc1 | i
O=C(Nc1cccc(-c2nnc3n2CCCC3)c1)c1nccc2ccccc12 | 4.47µM*
COC(=O)CNC(=O)NCCc1ncc(C)n1C1CCCC1 | 2.7%
COc1ccc(NC(=O)O[C@@H]2CC[C@]3(C)C(CC[C@@H](O)[C@H]3CC(=O)N3CCC[C@H]3CO)[C@]2(C)CO)cc1 (some centres undefined) | -20.9%
COc1ccccc1NC(=O)C1c2ccccc2C(=O)N(Cc2ccccc2)C12CCCC2 (centres undefined) | 11.2µM*
CN1CCC(N2C[C@@H](CO)[C@H](c3nc(-c4ccncc4)no3)C2)CC1 | 27.5%
OCCC1CN(c2cc(C(F)(F)F)ccn2)CCN1CC1CCCCC1 (centres undefined) | 12.6µM*
CC(C)(CN1CCC(Cc2ccc(C(=O)O)cc2)C1)N1CCOCC1 (centres undefined) | -8.7%
CC(C)(C)CC(=O)Nc1nc2c(s1)C[C@@H]1[C@](C)(CO)[C@H](O)CC[C@@]1(C)[C@@H]2CC(=O)NCc1ccco1 | i
O=C(c1ccccc1)N1CCc2nc(C3CC3)nc(-c3ccc(O)cc3)c2CC1 | -2.3%
COc1ncc(C(=O)NCc2cccnc2N2CCN(C(C)=O)CC2)cn1 | 6.2%
Cc1cc(S(=O)(=O)NCC(c2ccc(N(C)C)cc2)N2CCOCC2)ccc1F (centres undefined) | -27.3%
CCCNc1cc(N2CCC(CCC(=O)Nc3cc(C)ccc3OC)CC2)ncn1 | -29.0%
O=C(Nc1ccc(Oc2ccccc2)cc1)N[C@H]1CO[C@H]2[C@@H]1OC[C@@H]2n1cc(-c2ccccc2)nn1 | -7.6%
O=C(CC(F)(F)F)NCCc1noc(-c2cccnc2)n1 | 31.4%
COc1ccc(CN(C)C(=O)C2CNCCO2)c2cccnc12 (centres undefined) | 2.9%
SMILES | Pf Dd2 growth
CN(C)c1ccc(C(CNC(=O)COc2ccccc2)N2CCOCC2)cc1 (centres undefined) | -15.7%
O=C(NCCc1ccc(F)cc1)C1CCCN1c1nc2ncccc2o1 (centres undefined) | -9.8%
CC(=O)Nc1ccc(CN2CCC[C@H]2c2nc(-c3ccc(N4CCC(C(N)=O)CC4)nc3)no2)cc1 | i
COc1cc(CN2CCN(Cc3ccc(-n4cccn4)cc3C)CC2CCO)cc(OC)c1 (centres undefined) | -10.8%
COCCNC(=O)C[C@@H]1O[C@H](Cn2cc(CN(C)Cc3ccccc3)nn2)[C@@H](O)[C@H]1O | i
COc1ccc(NC(=O)Cn2c(=O)n(-c3ccc(F)cc3)c(=O)c3c2cc(C)n3C)c(OC)c1 | -18.7%
O=C(Cc1c[nH]c2ncc(-c3ccc(F)c(Cl)c3)cc12)NCc1cccnc1 | 4.47µM*
Cc1ccc(C2=NC3(CCN(C(=O)c4cccc(N(C)C)c4)CC3)ON2)cc1 | -8.0%
Cc1nnc(-c2cc(C(=O)NCc3ccco3)ccn2)n1Cc1cccnc1 | -13.8%[44.1 µM]
CC(C)n1c(CCNC(=O)CC[C@H]2NC(=O)c3ccccc3NC2=O)nc2ccccc21 | -19.1%
